PTAP TSG101 blk = qHTS Assay for Iinhibitors of HIV-1 Budding by Blocking the Interaction of PTAP/TSG101 | Tumor susceptibility gene 101 protein (Homo sapiens), Q99816 | Fluorescence polarization, FITC-PTAP peptide / Tsg101 binding | 340,000 tested, under 10 active | Potency, µM (top dose mostly 115 µM), for inactives: at the highest dose activity change, negative = inhibition, actives largely listed as inhibitors; active means well fitted inhibition curve with a large enough effect in the main read-out, with a control signal flat, not every such curve was filed as active; inconclusive means small, poorly fitted or top-dose-only effect, or effect the other way, or a change in a side signal; inactive means no such curve, though single readings can be large or run the other way; further: potency means the concentration at half of the fitted maximal effect; % of control where 0% means no effect
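Fluorescence polarization binding of Tsg101 binding domain (10 uM final) to FITC-labeled PTAP peptide (50 nM final) in HEPES pH 7.5 buffer with NaCl, Tween 20, EDTA, TCEP. Compounds added before peptide; binding 20 min at RT.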
TRHR agonist = qHTS for Small Molecule Agonists and Allosteric Enhancers of Human TRH Receptor: Primary Screen for Agonists; Thyrotropin-releasing hormone receptor (Homo sapiens), P34981; TRHR cells, calcium flux fluo-8, FDSS agonist mode; activation, % at 2 µM; actives 0.18% (n = 360,000); in the data active means activation above about 30%; further: 0% is about no effect
Target sequence (P34981 whole entry, looked up): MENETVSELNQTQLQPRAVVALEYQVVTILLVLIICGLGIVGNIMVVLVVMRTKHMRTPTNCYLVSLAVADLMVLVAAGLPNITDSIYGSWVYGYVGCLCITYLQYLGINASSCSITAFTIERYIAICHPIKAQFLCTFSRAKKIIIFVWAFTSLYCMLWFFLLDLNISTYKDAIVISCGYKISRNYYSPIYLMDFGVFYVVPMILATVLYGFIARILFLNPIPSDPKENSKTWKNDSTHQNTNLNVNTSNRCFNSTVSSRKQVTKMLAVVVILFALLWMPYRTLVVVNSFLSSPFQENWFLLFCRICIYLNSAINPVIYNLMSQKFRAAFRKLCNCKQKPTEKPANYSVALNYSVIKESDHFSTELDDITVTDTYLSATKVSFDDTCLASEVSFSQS
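Steps: seed TRHR cells overnight; add fluo-8 no-wash Ca dye, RT 30 min–1.5 h; record 10 s baseline; pin-transfer compounds; monitor fluorescence 1 cycle/s for the agonist window. Calcium increases flag candidate agonists.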
TRHR enhancer = qHTS for Small Molecule Agonists and Allosteric Enhancers of Human TRH Receptor: Primary Screen for Enhancers | Thyrotropin-releasing hormone receptor (Homo sapiens), P34981 | actives 0.66% (n = 360,000) | enhancement, % at 2 µM | TRHR cells, fluo-8 calcium fluorescence, EC20 TRH enhancement; in the data active means enhancement above about 30%; further: 0% is about no effect
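Enhancer read-out: after compound pinning and an initial kinetic agonist-mode read, an EC20 of TRH (10 nM final) was injected and fluo-8 calcium signal (Ex 480/Em 530) followed at 1 s/cycle for 100 cycles in TRHR-expressing cells.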
TRPML1 inh = qHTS for Inhibitors of the Human Mucolipin Transient Receptor Potential 1 (TRPML1); actives 0.02% (n = 390,000); TRPML1-inducible cells, Ca2+ dye fluorescence, FDSS; stronger effect = lower value; inhibition of EC80 agonist-evoked calcium signal; activity change, negative = inhibition, % (no concentration beside the values); Mucolipin-1 (Homo sapiens), Q9GZU1; in the data active means activity change below about -50%; inconclusive means between about -30% and that limit;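 further: stimulus is agonist 54-4 at its EC80 concentration; on the % scale 0 is the no-effect control and ±100 the full control effect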
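Tet-induced TRPML1-DL cells loaded with Ca8 no-wash calcium dye were read kinetically on FDSS. Compound addition was followed by EC80 agonist 54-4 (4 uM final); inhibition was read over 110 s.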
TRPML1 agonist = qHTS for Agonists of the Human Mucolipin Transient Receptor Potential 1 (TRPML1); Mucolipin-1 (Homo sapiens), Q9GZU1; TRPML1-expressing cells, Ca2+ dye fluorescence, FDSS; activation, % (concentration not given with the values); actives 0.12% (n = 410,000); AID 624414, 2012; in the data active means activation above about 50%; inconclusive means mostly about 30% to 49%; further: 0% is about no effect
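Agonist activity was taken from a 110 s kinetic Ca2+ dye read on the FDSS after pinning compounds onto TRPML1-DL cells. The cells were seeded at 1,500/well with Tet inducer, incubated about 16 h, then dye-loaded at room temperature.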
The depositor's hits bear a star; ? = inconclusive; . = no result shown. This is a sample that favours compounds with a hit; in the whole collection about 0.81% have one here.

SMILES	PTAP TSG101 blk	TRHR agonist	TRHR enhancer	TRPML1 inh	TRPML1 agonist
COc1ccc(N2CCN(C3CCCCC3NS(=O)(=O)c3ccc(Cl)cc3)CC2)cc1 (configuration not stated)	1%	9	-3	-17	63*
O=C(Cn1nc(Cl)nc1Cl)c1ccccc1	-1%	0	-6	28	1
Cc1nc2c(c(=O)c3ccccc3n2C)c(=O)n1C1CCCCCC1	0%	33*	-6	8	?
Cc1ccc(C(c2nnnn2C(C)(C)C)N(Cc2ccco2)Cc2cccs2)cc1 (configuration not stated)	1%	1	-3	-9	60*
Cc1cc(C)nc(/N=C(\N)Nc2cccc(OCc3ccccc3)c2)n1	-2%	25	-20	19	?
Cc1ccc(C(C)C)c(OCC(=O)NCC2(N3CCOCC3)CCCCC2)c1	.	1	16	-20	76*
CN(C)c1ccc(C=Nc2cncc3ccccc23)cc1	.	.	.	.	-1
Cc1ccccc1C1CC(c2ccc(Br)cc2)Nc2nc(N)nn21 (configuration not stated)	-4%	1	40*	-4	4
CCN(CC)S(=O)(=O)c1cc(C(=O)Nc2ccccc2C(=O)O)ccc1OC	-8%	-1	39*	-3	2
Cc1cccc(NS(=O)(=O)c2cc3c4c(c2)CC(=O)N4CCC3)c1C	-4%	0	-6	3	1
COc1cc2nc(NC3CCN(C)CC3)nc(NC3CCN(C)CC3)c2cc1OC	.	.	.	.	-1
COc1cc(NC(=O)CSc2nc3[nH]ncc3c(=O)n2-c2ccccc2C)cc(OC)c1OC	-4%	0	-2	-3	0
CC(C)(C)n1ncc2c(=O)n(Cc3c(Cl)cccc3Cl)cnc21	.	.	.	-3	2
CC(=O)c1c(C)[nH]c(C(=O)Nc2ccc(F)cc2F)c1C	-6%	-1	36*	17	0
O=C(CN1C2CCCC1CC(NC(=O)c1ccccc1)C2)Nc1ccccc1 (configuration not stated)	-1%	-2	40*	8	-1
CCOc1ccc(OCC)c(S(=O)(=O)n2cnc(C)c2)c1	2%	0	32*	19	0
CN(CC(=O)N1CCCCC1)S(=O)(=O)c1ccc(Cl)cc1	-2%	0	3	10	0
O=[N+]([O-])c1ccc(N=Cc2sc3ccccc3c2O)cc1	-6%	7	-4	-6	6
COc1ccc(CCNC(=O)C(=O)NCC(c2ccco2)S(=O)(=O)c2ccccc2)cc1 (configuration not stated)	.	0	1	-7	2
CN1CCc2c(sc3c2C(=O)NC(c2ccccc2)N3)C1 (configuration not stated)	-19%	3	3	-24	6
N[C@@H](Cc1ccc(O)cc1)C(=O)NO	.	.	.	.	-1
CC(C(=O)Nc1cccc([N+](=O)[O-])c1)[n+]1ccccc1 (configuration not stated)	-3%	1	31*	-21	0
CCc1ccc(-c2nc3c(=O)n(C)c(=O)nc-3n(CC)n2)cc1	.	.	.	.	0
CCCCCc1cc[n+](CC(=O)c2ccccc2)cc1	.	.	.	.	0
O=C(Cn1c(SCc2ccccc2F)nc2cccnc21)Nc1ccc(F)c(Cl)c1	.	1	36*	8	0
O=C(N/N=C/c1c(O)ccc2ccccc12)c1cccc(C(F)(F)F)c1	0%	99*	14	19	92*
Cc1cccc(NC(=S)N(CCN2CCOCC2)Cc2cc3cc4c(cc3[nH]c2=O)OCCO4)c1	-8%	-1	34*	-4	2
O=C(NC1CCCc2ccccc21)c1cnn2c1NC(=C1CC1)C=C2C(F)F (configuration not stated)	.	.	.	.	0

From PubChem BioAssay
